Compound activity: PubChem, National Center for Advancing Translational Sciences (NCATS)
Pf growth 48h: P. falciparum growth inhibition at 48 hours (one generation); 5.9% of 310,000 active; AID 504832; P. falciparum luciferase growth in erythrocytes, 48 h; Potency, µM (titrated, usually from 28.7 µM), usual class: inhibitors
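In quantitative HTS format, infected erythrocytes bearing luciferase-reporter parasites were treated for a single generation at 37 C. Luminescence after adding detection reagent served as the growth measure.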
Pf growth 96h: P. falciparum growth inhibition at 96 hour, primary screen for plastid delayed-death inhibitors | P. falciparum luciferase reporter growth, 96 h | Potency, µM (titrated, usually from 28.7 µM), actives largely listed as inhibitors | 6.9% of 320,000 active
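Infected RBCs, 2% Hct / 0.05% parasitemia final; luciferase-reporter P. falciparum; cpd 96 h, 37 C, 5% CO2; luciferase detection reagent; luminescence.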
Shiga inhibitor: blocks Shiga toxin action in Vero cells; 9.2% of 290,000 active; inhibition, % at 38.7 µM; Vero cells, Shiga toxin protein synthesis inhibition reporter; in the data active means inhibition mostly above about 28%, no sharp cut-off; inactive means mostly below about 43%
CHX counter: counter-screen hit for Shiga toxin inhibitors, cycloheximide | cell reporter, cycloheximide protein synthesis inhibition counterscreen | max response, % | 12% of 300,000 active | AID 2314; in the data active means max response mostly above about 13%, no sharp cut-off; inactive means mostly below about 14%; further: read at 38.3 µM for the half of the compounds with a filed dose
A number is an active result; - = inactive; ? = inconclusive; . = no result given; [ ] = dose if it differs, or a comment. Shown are actives, neighbours in structure and some others; about 21% of the full set was active somewhere. Unless noted, the call rests on the fitted dose curve; in most records, active means well fitted inhibition curve with a large enough effect; inconclusive means small, poorly fitted or top-dose-only effect, or another doubt; inactive means no such curve, though single readings can be large or run the other way.

SMILES	Pf growth 48h	Pf growth 96h	Shiga inhibitor	CHX counter
CC1CN(S(=O)(=O)c2cccc(C(=O)OC(C)C(=O)NC3CCCCC3C)c2)CC(C)O1 (stereo not given)	-	?	-	-
Cn1ncc(Br)c1NC(=O)Nc1ccccc1	-	-	-	-
CC1=C(C(=O)OCC2CCCO2)C(c2ccc(C)cc2)C2=C(CC(C)(C)CC2=O)N1 (stereo not given)	-	-	-	-
O=C(c1ccco1)N1CCN(Cc2c(Cl)cccc2Cl)CC1	-	2.62µM	-	21.0
CC(=O)N1c2ccc(S(=O)(=O)NCCC(=O)N3CCC(C)CC3)cc2CC1C (stereo not given)	-	-	-	-
COC(=O)C1=C(C)N(C)C(C)=C(C(=O)OC)C1c1ccc(F)c(Br)c1	9.3µM	-	-	-
Cc1nnc(SCC(=O)Nc2nc3c(s2)CC(C)CC3)s1 (stereo not given)	-	-	59.7	37.3
Cc1nc2ccc(NC(=O)c3cccnc3)cc2s1	-	-	-	-
CCCCCc1ccc(-c2cn(CCc3c[nH]c4ccccc34)nn2)cc1	-	?	-	-
CCOC(=O)N1CCN(C(=O)CCc2c(C)nc3c(c(C)nn3-c3ccc(C)c(C)c3)c2C)CC1	13µM	.	-	-
Cc1ccc(C(=O)Nc2ccc3c(c2)nc(CCNC(=O)c2ccco2)n3C)cc1	-	-	44.4	31.6
CC(=O)c1c(C)nc2sc3c(=N)n(N)cnc3c2c1-c1ccc(Cl)cc1	?	13.1µM	-	-
COc1cc(OC)c(C(=O)Oc2ccc3c(c2)OCO3)cc1OC	-	-	-	-
Nc1nnc(CC(=O)N/N=C/c2cccc(OCCOc3ccccc3)c2)s1	-	-	69	41
CCOC(=O)Nc1ccc2c(c1)N(C(=O)CN1CCN(C)CC1)c1ccccc1S2	9.3µM	-	-	-
Cc1ccc(SCC(=O)N2N=CCC2c2ccccc2)cc1 (stereo not given)	?	-	-	23.8
O=C(NCc1cccnc1)C(=O)Nc1nccs1	-	-	-	-
COc1ccc([C@@H]2[C@@H]3C(=O)N(C(C)(C)C)C(=O)[C@@H]3[C@]3(C)C(=O)N(c4cccc(C)c4)C(=O)N23)cc1	-	-	-	-
Cc1cccc(-n2ccnc2SCC(=O)Nc2nccs2)c1	-	-	-	29.0
COc1ccc(N2CCN(C(=O)Cn3nnc(-c4cccs4)n3)CC2)cc1	-	?	-	-
COc1ccc(C(=O)N[C@H](C(=O)OCC(=O)NC(=O)c2cccn2C)C(C)C)cc1	-	-	-	15
O=S(=O)(c1ccc(NC(=S)N/N=C/c2ccc(Oc3ccccc3)cc2)cc1)N1CCOCC1	-	-	-	-
O=C(CCCc1ccccc1)Nc1ccnn1C1CCN(Cc2ccccc2)CC1	?	-	-	-
CCN(c1ccc(OC)cc1)S(=O)(=O)c1ccc2c(c1)NC(=O)CS2	-	-	-	34
CCOc1ccccc1OCCCOc1ccc([N+](=O)[O-])cc1Cl	?	10µM	-	-
SMILES	Pf growth 48h	Pf growth 96h	Shiga inhibitor	CHX counter
CCCc1[nH]nc2c1C(c1ccc(O)c(OC)c1)C(C#N)=C(N)O2 (stereo not given)	-	?	-	-
CCOC(=O)/C=C/C(=O)OCC(=O)Nc1ccc([N+](=O)[O-])cc1	-	-	-	17
O=c1[nH]cnc2cc(-c3ccccc3)sc12	-	?	118	48
CCN(c1ccccc1)S(=O)(=O)c1ccc(C(=O)Nc2nnc(-c3ccco3)o2)cc1	?	?	-	-
Cc1ccc(-n2nnnc2SCC(=O)Nc2ccccc2-c2ccccc2)cc1C	-	4.7µM	-	-
N=C1c2ccccc2CN1c1ccc(F)c([N+](=O)[O-])c1	11.7µM	?	-	-
CC(C)CCNC(=O)CSc1nc2ccsc2c(=O)n1NC(=O)c1ccccc1	-	?	-	26
c1csc(Cc2nc3ccccc3[nH]2)c1	-	-	-	24
COC(=O)c1cc(C(=O)OCC(=O)N(C)c2ccccc2)cc([N+](=O)[O-])c1	-	-	-	-
C=CC[n+]1c(C)csc1Nc1cccc(Br)c1	-	-	-	-
O=C(CCl)Nc1cccn2ncnc12	10µM	.	-	-
COc1ccccc1OCCOCCOc1c(C)cc(C)cc1Br	-	2.9µM	-	-
O=C(O)c1ccc(N/N=C/c2cc3cc4c(cc3nc2Cl)OCCO4)cc1	-	-	-	12
COc1cccc2sc3ccc(C#Cc4ccc(N)cc4)cc3c(=O)c12	-	-	57.3	40.8
Cc1ccc(SCc2cn3ccccc3n2)cc1	-	-	66.4	32.2
